Our source for the inhibition values is PubChem BioAssay AID1578 (Sanford-Burnham Center for Chemical Genomics, 2009).

About 3,000 (1%) of roughly 290,000 compounds were called active. Cut-off read from the data, not from the text of the source: active = inhibition mostly above about 36% (no sharp cut-off); inactive = mostly below about 34%. The sample as a whole holds a higher share of actives than the screen did.

In general, inhibition refers to the change of the read-out against control, counted positive when it falls.

The test in a line: inhibition of NOD1-driven NF-kB reporter – cell-based, luminescence, uHTS, primary screen (AID 1578).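 Note: HEK-293T reporter cells stimulated with the NOD1 agonist gamma-tri-DAP.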 To be noted: NOD1-driven NF-kB luciferase reporter cells, at 4 µM, stronger effect = higher value. (In general: In a reporter assay the amount or activity of a reporter protein is the signal.)
In the case of `CN(C)S(=O)(=O)c1ccc(Cl)c(NC(=O)COC(=O)CN2C(=O)C3CCCCC3C2=O)c1` (stereo not drawn), the inhibition was -45.6% (inactive).

For the molecule `Cc1oc(-c2ccccc2Cl)nc1CN1CCCCC1CO` (stereo not drawn), the inhibition is -13.9% (inactive).

For the molecule `CCN1CCS/C1=C/C=C/C1=[N+](CC)CCS1`, the inhibition was 14% (inactive).

On to `O=C(N/C(=C/c1ccc(Br)cc1)C(=O)N1CCOCC1)c1ccco1`, for which the inhibition is -24.4% (inactive).

Regarding `CCc1cccc(C)c1NC(=O)C(c1ccccc1)N1CCC1=O` (stereo not drawn), the inhibition is -22.7% (inactive).

With `CNC(=O)c1ccc(-c2ccccc2)s1`, the inhibition was -12.7% (inactive).

`C/C(=N\NC(=O)c1nnn(-c2nonc2N)c1CN(C)c1ccccc1)c1cccs1`: the inhibition was -19.9% (inactive).

On to `Cc1ccc(C(=O)CC(=O)c2ccccc2)cc1`, for which the inhibition was -42.7% (inactive).

In the case of `O=C1NC(=S)S/C1=C\c1ccc(SCc2ccco2)o1`, the inhibition was -10.8% (inactive).

For the molecule `CCc1ccnc(NS(=O)(=O)c2ccc3c(c2)CCO3)c1`, the inhibition was -5.6% (inactive).

For the molecule `Cc1ccccc1C1c2[nH]c3ccccc3c2CCN1CCCn1cccn1` (stereo not drawn), the inhibition was 53.6% (active).

As for `Cc1cc(Br)c(NC(=O)CCl)c(Br)c1`, the inhibition was 42.9% (inactive).

On to `CN(C)Cc1nc2c([nH]1)c(=O)n(C)c(=O)n2C`, for which the inhibition is 1.7% (inactive).

For the molecule `O=C(NNC1=Nc2ccccc2SC1)c1ccc(Cl)cc1`, the inhibition is 78.1% (active).

On to `Cc1nn(CC(=O)N2CCC(C(N)=O)CC2)c(=O)c2nn(-c3ccccc3)c(C)c12`, for which the inhibition is -5.3% (inactive).

For the molecule `CC(=O)Nc1ccc(NC(=O)[C@@H](NC(=O)N2C[C@H]3C[C@@H](C2)c2cccc(=O)n2C3)C(C)C)cc1`, the inhibition was -3.2% (inactive).

As for `CCOc1ccccc1NC(=O)Nc1ccc2c(c1)OCO2`, the inhibition is -52.1% (inactive).

Regarding `COc1ccccc1C(=O)Nc1ccccc1C(=O)N1C(C)CCCC1C` (stereo not drawn), the inhibition was -5% (inactive).

As to `O=c1ccc(Cc2ccc(Cl)cc2)n[nH]1`, the inhibition was -29.8% (inactive).

Take `CCCOc1ccc2cc(-c3ccccn3)c(=O)oc2c1`: the inhibition was 41.1% (inactive).

As to `COc1ccc2cc(C(=O)/C=C/c3cc(OC)c(O)c(OC)c3)ccc2c1`, the inhibition is 62.6% (inactive).

`Cc1cccc(C)c1NC(=O)NC1(C(=O)N2CCN3CCCC3C2)CCCCC1` (stereo not drawn): the inhibition was -19.2% (inactive).

Consider `O=C(c1ccccc1)N1CCN(Cc2ccc3c(c2)OCO3)CC1`, for which the inhibition is -5.8% (inactive).

Regarding `O=C(O)CCC(=O)Nc1cccc(-c2nnc(-c3ccccc3)o2)c1`, the inhibition was 15.5% (inactive).

Take `COc1cc(CNCc2ccc(OC)cc2OC)cc(OC)c1`: the inhibition is 79.5% (active).

Turning to `Cc1oc(-c2ccccc2Cl)nc1CS(=O)CC(=O)NCc1cccs1` (stereo not drawn), the inhibition is -13.9% (inactive).

`CCOC(=O)CC(NC(=O)c1ccco1)c1ccccc1Cl` (stereo not drawn): the inhibition was -14.8% (inactive).

As for `CCOC(=O)Cc1ccc(NC(=O)c2ccc(C(C)(C)C)cc2)cc1`, the inhibition was 69.9% (active).

For the molecule `Cc1cccc(OC(C)C(=O)N2CCCN(C)CC2)c1C` (stereo not drawn), the inhibition is -5.8% (inactive).

`CC(C)COP(=O)(c1ccc(N(C)C)cc1)C(O)c1ccc(N(C)C)cc1` (stereo not drawn): the inhibition is 2.4% (inactive).

In the case of `O=C(Nc1cccc(S(=O)(=O)C(F)F)c1)c1ccc(Cl)c(S(=O)(=O)N2CCOCC2)c1`, the inhibition is 4.5% (inactive).

As for `O=C(Cn1cncn1)NCc1ccc(Cl)cc1`, the inhibition was 66.1% (active).

Turning to `Cc1cc(CNC(=O)c2cccc([N+](=O)[O-])c2)c2ccccc2n1`, the inhibition is 47.9% (active).

Regarding `Oc1c(Cl)cc(Cl)cc1Sc1cc(Cl)cc(Cl)c1O`, the inhibition was -35.5% (inactive).

For the molecule `O=[N+]([O-])c1ccc(N=Nc2ncc[nH]2)cc1`, the inhibition is 74.2% (active).

As to `[O-][n+]1c2c(c3c4non(O)c4ccc31)CCCC2`, the inhibition is 79.7% (active).

For the molecule `Cc1[nH]c(=O)[nH]c(=O)c1S(=O)(=O)Nc1ccc(Oc2ccccc2)cc1`, the inhibition was -23.1% (inactive).

For the molecule `CCOC(=O)Cc1[nH]nc2c1C(c1ccsc1)C(C#N)=C(N)O2` (stereo not drawn), the inhibition is -16.3% (inactive).

`CCCOc1ccc(C(=O)C(CN2CCCC2)c2ccccc2)cc1` (stereo not drawn): the inhibition is 31.5% (inactive).

In the case of `Nc1cc(=O)[nH]n1C1CCN(c2ccccc2)CC1`, the inhibition is -4% (inactive).

In the case of `COc1cc(COc2ccc3c(C)c(CCC(=O)O)c(=O)oc3c2)cc(OC)c1OC`, the inhibition was -4.2% (inactive).

With `CCc1cc2c3c(c1)C1(C(=O)N3C(C)(C)C=C2C)C(C#N)=C(N)Oc2[nH]c(=O)[nH]c(=O)c21` (stereo not drawn), the inhibition was 54.6% (active).

Turning to `O=C(O)CNC(=O)CCN1C(=O)c2ccccc2C1=O`, the inhibition is -13.4% (inactive).

Turning to `C=CCn1c(CSc2ccccc2[N+](=O)[O-])n[nH]c1=S`, the inhibition was -1.6% (inactive).

`Cc1nn(-c2ccccc2Cl)c(Cl)c1/C=N/Nc1nc2ccccc2s1`: the inhibition is 87.9% (active).

Turning to `N#CCCN(C(=O)COc1ccc(Cl)cc1Cl)c1ccccc1`, the inhibition was -24.1% (inactive).

In the case of `O=C(O)COc1ccccc1/C=N/NC(=O)c1cc(-c2ccccc2)nc2ccccc12`, the inhibition was -11.3% (inactive).

With `O=C(NC(=S)NCc1ccccc1)C1CCCCC1`, the inhibition is 11.8% (inactive).

Consider `Cc1ccc(O)c(Nc2ncnc3ccc([N+](=O)[O-])cc23)c1`, for which the inhibition is 28.1% (inactive).

Take `Cc1ccnc(Cc2ccccc2)n1`: the inhibition is -4.5% (inactive).

As for `Cc1cccc2c(C(=O)O)c3c(nc12)CCCCC3`, the inhibition is -22.2% (inactive).

With `CSc1ccccc1OCc1cc(C(=O)N2CCC(Oc3cccnc3)CC2)no1`, the inhibition is -30.2% (inactive).

With `COc1ccc2cc(C#N)c(Cl)nc2c1`, the inhibition is -29.7% (inactive).

In the case of `O=C(Nc1cccnc1Oc1ccc(Cl)cc1)c1cccc2ccccc12`, the inhibition was -9.2% (inactive).

Consider `CCC(=O)N1c2ccc(S(=O)(=O)N3CCN(C)CC3)cc2CC1C` (stereo not drawn), for which the inhibition was -8.9% (inactive).

For the molecule `O=C(c1ccc2nc(Cc3cccc(Cl)c3)oc2c1)N1CCC[C@H]1CO`, the inhibition is -34% (inactive).

Regarding `CN1C(=O)c2cccc(NC(=O)Cc3ccccc3)c2C1=O`, the inhibition is 5.1% (inactive).

Take `O=C(CSc1nnnn1-c1ccccc1)CC(=O)Nc1ccc(Cl)cc1`: the inhibition was 73.1% (active).

Take `COC(=O)/C(N=Nc1cccc(C(F)(F)F)c1)=C(\C)O`: the inhibition is 1.3% (inactive).

With `CC(C)(C)C(=O)COC(=O)CCc1nc2ccccc2[nH]c1=O`, the inhibition was 2.2% (inactive).

For the molecule `O=C(/C(=N\Nc1ccc(Br)cc1)Sc1nnnn1-c1ccccc1)c1ccccc1`, the inhibition was -15% (inactive).

Take `O=C(NCC(=O)N(c1cccc(F)c1)C(C(=O)NC1CCCC1)c1ccco1)c1ccco1` (stereo not drawn): the inhibition was -35.9% (inactive).

For the molecule `CC(=O)c1cccc(NC(=O)c2cnn3ccccc23)c1`, the inhibition is -1% (inactive).
